Assay results published in PubChem BioAssay (EPA / NIEHS).
Where “and” joins values, the source holds several entries; their conditions need not be identical. Equal entries are not always repeated. Where a structure was tested more than once in an assay, its records may differ in their call. Calls of active or inactive are those of the source. How the source made its calls: active means hit-call score of the fitted dose curve at least 0.9, where 1 is the maximum; inactive means score below 0.9.

How the values were obtained:
[1] = read-out: Urokinase-type plasminogen activator receptor (uPAR), PLAUR (gene 5329); test: BSK_CASM3C_uPAR: BioMAP Diversity Plus: CASM3C Assay for Urokinase-type plasminogen activator receptor (uPAR) Biomarker Activity (AID 2283054); conditions: primary human coronary artery smooth muscle cells; actives raise or lower the signal;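 further: cell-surface uPAR protein level quantified by ELISA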
[2] = read-out: Vascular cell adhesion molecule 1 (VCAM1), VCAM1 (gene 7412); test: BSK_CASM3C_VCAM1: BioMAP Diversity Plus: CASM3C Assay for Vascular cell adhesion molecule 1 (VCAM1) Biomarker Activity (AID 2283055); conditions: primary human coronary artery smooth muscle cells; actives raise or lower the signal;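 further: VCAM-1 protein level quantified by ELISA on the cells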
[3] = read-out: Collagen III, COL3A1 (gene 1281); test: BSK_hDFCGF_CollagenIII: BioMAP Diversity Plus: hDFCGF Assay for Collagen III Biomarker Activity (AID 2283056); conditions: primary human foreskin fibroblasts; actives raise or lower the signal
In short: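 Cells: human foreskin fibroblasts, primary. Dosing followed by 24 h incubation, then ELISA for collagen III. Both increases and decreases scored relative to DMSO.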

[4] = read-out: Epidermal growth factor receptor (EGFR), EGFR (gene 1956); test: BSK_hDFCGF_EGFR: BioMAP Diversity Plus: hDFCGF Assay for Epidermal growth factor receptor (EGFR) Biomarker Activity (AID 2283057); conditions: primary human foreskin fibroblasts; actives raise or lower the signal
In short: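 EGFR levels by ELISA in human dermal fibroblast cultures, 24 h post-treatment, fitted bidirectionally versus DMSO. Parallel wells stained with sulforhodamine B to detect overt cytotoxicity.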

[5] = read-out: Interleukin-8 (IL8), CXCL8 (gene 3576); test: BSK_hDFCGF_IL8: BioMAP Diversity Plus: hDFCGF Assay for Interleukin-8 (IL8) Biomarker Activity (AID 2283058); conditions: primary human foreskin fibroblasts; actives raise or lower the signal
In short: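 IL-8 levels from compound-treated primary human fibroblasts were read by ELISA at 24 h, with DMSO serving as baseline for bidirectional fitting.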

[6] = BSK_hDFCGF_Proliferation: Cell Proliferation Assessment in the BioMAP Diversity Plus: hDFCGF Assay (AID 2283059); conditions: primary human foreskin fibroblasts;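 further: curves fitted for both rise and fall of signal versus DMSO baseline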
In short: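 Steps: dose primary human dermal fibroblasts (foreskin); […] fix in 10% TCA; stain with 0.1% SRB; read 560 nm; fit gain or loss of signal against DMSO.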

[7] = read-out: Macrophage colony-stimulating factor (MCSF), CSF1 (gene 1435); test: BSK_hDFCGF_MCSF: BioMAP Diversity Plus: hDFCGF Assay for Macrophage colony-stimulating factor (MCSF) Biomarker Activity (AID 2283060); conditions: primary human foreskin fibroblasts; actives raise or lower the signal
In short: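 M-CSF levels, determined by ELISA, are taken at 24 h after dosing human skin fibroblasts. Responses in either direction are fitted with DMSO serving as the baseline.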

[8] = BSK_hDFCGF_SRB: Viability Assessment in the BioMAP Diversity Plus: hDFCGF Assay (AID 2283061); conditions: primary human foreskin fibroblasts;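 further: cells exposed to compound for 24 h before the read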
In short: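 Cells were dosed with test chemical, cultured 24 h, fixed with 10% TCA, then stained with 0.1% SRB and read at 560 nm. The fibroblasts were human foreskin primary cells, and DMSO served as baseline.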

[9] = read-out: TIMP metallopeptidase inhibitor 1 (TIMP1), TIMP1 (gene 7076); test: BSK_hDFCGF_TIMP1: BioMAP Diversity Plus: hDFCGF Assay for TIMP metallopeptidase inhibitor 1 (TIMP1) Biomarker Activity (AID 2283062); conditions: primary human foreskin fibroblasts; actives raise or lower the signal
In short: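 Fibroblasts from human foreskin are treated with test chemical and harvested at 24 h. TIMP-1 is quantified by ELISA, and gain or loss of signal is scored against DMSO.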

[10] = read-out: Monokine induced gamma interferon (MIG), CXCL9 (gene 4283); test: BSK_hDFCGF_MIG: BioMAP Diversity Plus: hDFCGF Assay for Monokine induced gamma interferon (MIG) Biomarker Activity (AID 2283063); conditions: primary human foreskin fibroblasts; actives raise or lower the signal
In short: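 MIG signal, determined by ELISA, reflects 24 h chemical exposure of human skin primary fibroblasts. DMSO serves as negative control and baseline.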

[11] = read-out: Matrix Metallopeptidase 1 (MMP1), MMP1 (gene 4312); test: BSK_hDFCGF_MMP1: BioMAP Diversity Plus: hDFCGF Assay for Matrix Metallopeptidase 1 (MMP1) Biomarker Activity (AID 2283064); conditions: primary human foreskin fibroblasts; actives raise or lower the signal
In short: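 ELISA read-out of MMP1 from human foreskin fibroblasts (primary skin cells), 24 h post-dose. Gain or loss of signal was fitted bidirectionally versus DMSO negative control; cytotoxicity was checked by SRB in parallel cultures.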

[12] = read-out: Vascular cell adhesion molecule 1 (VCAM1), VCAM1 (gene 7412); test: BSK_hDFCGF_VCAM1: BioMAP Diversity Plus: hDFCGF Assay for Vascular cell adhesion molecule 1 (VCAM1) Biomarker Activity (AID 2283065); conditions: primary human foreskin fibroblasts; actives raise or lower the signal;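 on AC50: VCAM-1 protein level quantified by ELISA after 24 h chemical exposure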
In short: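 Cells are dosed, cultured for 24 h, then VCAM-1 is quantified by ELISA; signal increases and decreases are both fitted relative to DMSO.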

[13] = read-out: Plasminogen activator inhibitor-1 (PAI1), SERPINE1 (gene 5054); test: BSK_hDFCGF_PAI1: BioMAP Diversity Plus: hDFCGF Assay for Plasminogen activator inhibitor-1 (PAI1) Biomarker Activity (AID 2283066); conditions: primary human foreskin fibroblasts; actives raise or lower the signal
In short: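 PAI-1 levels in human dermal foreskin fibroblasts were quantified by ELISA 24 h after dosing, with gain or loss analysed against DMSO. Overt cytotoxicity was checked by sulforhodamine B total-protein staining in parallel cultures.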

[14] = read-out: Intercellular Adhesion Molecule 1 (ICAM1), ICAM1 (gene 3383); test: BSK_KF3CT_ICAM1: BioMAP Diversity Plus: KF3CT Assay for Intercellular Adhesion Molecule 1 (ICAM1) Biomarker Activity (AID 2283067); conditions: primary human keratinocytes with fibroblasts; actives raise or lower the signal
In short: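 Dose the keratinocyte/fibroblast co-culture, wait 24 h, measure ICAM-1 by ELISA, then fit increases or decreases against DMSO. Cytotoxicity is checked in parallel cultures by SRB total-protein staining.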

[15] = read-out: Interferon-gamma inducible Protein 10 (IP10), CXCL10 (gene 3627); test: BSK_KF3CT_IP10: BioMAP Diversity Plus: KF3CT Assay for Interferon-gamma inducible Protein 10 (IP10) Biomarker Activity (AID 2283068); conditions: primary human keratinocytes with fibroblasts; actives raise or lower the signal
In short: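 KF3CT co-culture (keratinocytes + foreskin fibroblasts), 24 h compound, IP-10 by ELISA; bidirectional fit vs DMSO baseline.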

[16] = read-out: Interleukin-1 alpha (IL1a), IL1A (gene 3552); test: BSK_KF3CT_IL1a: BioMAP Diversity Plus: KF3CT Assay for Interleukin-1 alpha (IL1a) Biomarker Activity (AID 2283070); conditions: primary human keratinocytes with fibroblasts; actives raise or lower the signal
In short: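 Primary skin co-culture (keratinocytes, foreskin fibroblasts), 24 h exposure; ELISA for IL-1a; bidirectional curve fit vs DMSO.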

[17] = read-out: TIMP metallopeptidase inhibitor 2 (TIMP2), TIMP2 (gene 7077); test: BSK_KF3CT_TIMP2: BioMAP Diversity Plus: KF3CT Assay for TIMP metallopeptidase inhibitor 2 (TIMP2) Biomarker Activity (AID 2283071); conditions: primary human keratinocytes with fibroblasts; actives raise or lower the signal
In short: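 TIMP-2 measured by ELISA at 24 h in human keratinocyte/fibroblast primary co-cultures exposed to chemicals. Both increases and decreases were fitted against DMSO. Parallel cultures were stained with SRB for total protein as an overt-cytotoxicity check.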

[18] = read-out: Transforming growth factor beta 1 (TGFb1), TGFB1 (gene 7040); test: BSK_KF3CT_TGFb1: BioMAP Diversity Plus: KF3CT Assay for Transforming growth factor beta 1 (TGFb1) Biomarker Activity (AID 2283072); conditions: primary human keratinocytes with fibroblasts; actives raise or lower the signal
In short: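 ELISA quantifies TGF-b1 at 24 h post-dose in a primary human skin co-culture of keratinocytes and fibroblasts, with gain or loss judged against DMSO. Parallel SRB total-protein staining flags overt cytotoxicity.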

[19] = read-out: C-C motif chemokine 2 (Homo sapiens) (UniProt P13500); test: BSK_KF3CT_MCP1: BioMAP Diversity Plus: KF3CT Assay for Monocyte Chemoattractant Protein 1 (MCP1/CCL2) Biomarker Activity (AID 2283073); conditions: primary human keratinocytes with fibroblasts; actives raise or lower the signal
In short: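 Keratinocytes and foreskin fibroblasts were co-cultured, dosed with chemical, and sampled 24 h later. MCP-1 was quantified by ELISA, and the endpoint was analyzed with bidirectional fitting using DMSO as negative control.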

[20] = read-out: Matrix Metallopeptidase 9 (MMP9), MMP9 (gene 4318); test: BSK_KF3CT_MMP9: BioMAP Diversity Plus: KF3CT Assay for Matrix Metallopeptidase 9 (MMP9) Biomarker Activity (AID 2283074); conditions: primary human keratinocytes with fibroblasts; actives raise or lower the signal;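 on AC50: MMP9 protein level quantified by ELISA in the co-culture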
In short: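 ELISA read-out of MMP-9 at 24 h post-dosing in a co-culture of human skin keratinocytes and foreskin fibroblasts. Gain or loss of signal was fitted in both directions against DMSO.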

Measured: AC50

C#CC1(O)CC[C@H]2[C@@H]3CCC4=CCCC[C@@H]4[C@H]3CC[C@@]21C (some centres undefined)
active: [1] 20 µM | [2] 29.4 µM | [3] 34.4 µM | [4] 20 µM | [6] 15.1 µM | [7] 30 µM | [8] 35.2 µM | [9] 33 µM | [10] 35 µM | [11] 37.5 µM | [12] 37.5 µM | [13] 36.7 µM | [14] 13.6 µM | [15] 34 µM | [16] 31.7 µM | [17] 20 µM | [18] 25.4 µM | [19] 30.9 µM | [20] 31.9 µM
inactive: [5]

CCCCC(CC)COC(=O)c1ccccc1O (centres undefined)
inactive: [1] | [2] | [4] | [5] | [14] | [15] | [16] | [17] | [18] | [19] | [20]
active: [3] 6.81 µM | [6] 7 µM | [7] 13.2 µM | [8] 14.4 µM | [9] 12.8 µM | [10] 15 µM | [11] 17.8 µM | [12] 14.6 µM | [13] 7.32 µM

Nc1ccc(N)c(Cl)c1
active: [2] 27.2 µM and 11.1 µM | [3] 28.4 µM | [4] 21.4 µM | [6] 9.65 µM | [7] 14.9 µM and 16.5 µM | [8] 32.3 µM and 32.1 µM | [9] 34.2 µM | [10] 17.2 µM and 17.5 µM | [11] 34.5 µM and 33 µM | [12] 13 µM and 17.1 µM | [13] 26.4 µM and 31.4 µM | [16] 8.84 µM and 11.4 µM | [20] 20 µM and 18.3 µM
inactive: [1] | [3] | [4] | [5] | [9] | [14] | [15] | [17] | [19]

O=Nc1ccc(O)cc1
inactive: [1] | [2] | [3] | [4] | [5] | [6] | [7] | [8] | [9] | [10] | [11] | [12] | [13] | [14] | [15] | [16] | [17] | [18] | [19] | [20]

C=CC(=O)OCC(Br)CBr (centres undefined)
active: [1] 28.9 µM | [2] 11.4 µM | [3] 5.82 µM | [5] 20 µM | [6] 5.47 µM | [7] 5.95 µM | [8] 9.67 µM | [9] 11.9 µM | [10] 6.57 µM | [11] 11.8 µM | [12] 1.65 µM | [13] 8.55 µM | [14] 25.2 µM | [15] 30 µM | [16] 32.2 µM | [17] 32 µM | [18] 5.81 µM | [20] 28.1 µM
inactive: [4] | [19]

O=C1CCCN1CCO
inactive: [1] | [2] | [3] | [4] | [5] | [6] | [7] | [8] | [9] | [10] | [11] | [12] | [13] | [14] | [15] | [16] | [17] | [19] | [20]

CCOC(=O)c1ccccc1C(=C1C=C(Br)C(=O)C(Br)=C1)c1cc(Br)c(O)c(Br)c1
active: [2] 19.4 µM and 23.1 µM | [3] 3.29 µM and 3.26 µM | [5] 8.71 µM and 8.48 µM | [6] 3.46 µM and 3.43 µM | [7] 5.09 µM and 3.85 µM | [9] 3.75 µM and 3.67 µM | [10] 3.85 µM and 3.76 µM | [11] 4.03 µM and 4.34 µM | [12] 4.49 µM and 3.7 µM | [13] 3.56 µM and 3.54 µM | [14] 5.2 µM and 5.41 µM | [15] 3.9 µM and 3.58 µM | [16] 3.49 µM and 3.47 µM | [17] 3.46 µM and 3.44 µM | [19] 3.39 µM and 3.47 µM | [20] 3.55 µM and 3.24 µM
inactive: [1] | [4] | [8]

COCc1c(C(C)C)nc(C(C)C)c(/C=C/[C@@H](O)C[C@@H](O)CC(=O)O)c1-c1ccc(F)cc1
inactive: [1] | [2] | [3] | [4] | [7] | [9] | [10] | [11] | [12] | [13] | [14] | [15] | [16] | [17] | [18] | [20]
active: [6] 0.0803 µM | [8] 0.32 µM | [19] 0.071 µM

C=CC=CC=CCCCCC
inactive: [1] | [4] | [5] | [7] | [8] | [9] | [10] | [11] | [12] | [13] | [14] | [15] | [16] | [17] | [18] | [19] | [20]
active: [2] 5 µM | [3] 7.41 µM | [6] 7.28 µM
